In PubChem BioAssay AID687001 (Broad Institute, 2013):
Results with a measured potency or affinity are listed apart. The source made the active and inactive calls.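 Rule for the calls: active = signal-lowering compounds whose fitted half-maximal concentration is at or below twice the top tested dose in every run; inconclusive = runs disagree, flat 30 to 70% inhibition, or poor curve fit; inactive = the rest.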

Target: Protein S100-A4 (Homo sapiens) (UniProt P26447)
Test: human S100A4 peptide interaction inhibition curves – biochemical, fluorescence polarization, cherry-picked hits, dose response (AID 687001)

Chain of Protein S100-A4 (Homo sapiens) (P26447 whole entry, looked up): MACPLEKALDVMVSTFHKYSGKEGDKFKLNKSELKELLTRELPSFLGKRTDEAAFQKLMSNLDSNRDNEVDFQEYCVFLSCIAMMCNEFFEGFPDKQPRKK

Row | Compound | outcome
1 | COC(=O)C1=C(c2cc3ccccc3s2)C[C@@H]2CC[C@H]1N2C(=O)NCc1ccc(C(F)(F)F)cc1 | inactive
2 | Cc1c(C)c2ccc(OCC(=O)N3CCC(C(=O)O)(c4ccccc4)CC3)cc2oc1=O | inactive
3 | Cc1c(OC(=O)N(C)C)ccc2c1O/C(=C\c1ccco1)C2=O | inactive
4 | Cc1ccccc1C(=O)N1Cc2ccccc2-n2nncc2C1 | inactive
